# Reference: PubChem BioAssay (Tox21)
# Results filed as inconclusive are left out. Active and inactive are the calls of the source. Calls come from the whole dose curve; as a rule, active = well fitted inhibition curve with a large enough effect in the signal ratio in the repeat runs (not every such curve was filed as active); inconclusive = weak or mixed curves, or effect the other way; inactive = no such curve, though single readings can be large or run the other way; the % refers to the signal ratio.
# Target: Androgen receptor (Homo sapiens) (UniProt P10275)
# Sequence (P10275 whole entry, looked up): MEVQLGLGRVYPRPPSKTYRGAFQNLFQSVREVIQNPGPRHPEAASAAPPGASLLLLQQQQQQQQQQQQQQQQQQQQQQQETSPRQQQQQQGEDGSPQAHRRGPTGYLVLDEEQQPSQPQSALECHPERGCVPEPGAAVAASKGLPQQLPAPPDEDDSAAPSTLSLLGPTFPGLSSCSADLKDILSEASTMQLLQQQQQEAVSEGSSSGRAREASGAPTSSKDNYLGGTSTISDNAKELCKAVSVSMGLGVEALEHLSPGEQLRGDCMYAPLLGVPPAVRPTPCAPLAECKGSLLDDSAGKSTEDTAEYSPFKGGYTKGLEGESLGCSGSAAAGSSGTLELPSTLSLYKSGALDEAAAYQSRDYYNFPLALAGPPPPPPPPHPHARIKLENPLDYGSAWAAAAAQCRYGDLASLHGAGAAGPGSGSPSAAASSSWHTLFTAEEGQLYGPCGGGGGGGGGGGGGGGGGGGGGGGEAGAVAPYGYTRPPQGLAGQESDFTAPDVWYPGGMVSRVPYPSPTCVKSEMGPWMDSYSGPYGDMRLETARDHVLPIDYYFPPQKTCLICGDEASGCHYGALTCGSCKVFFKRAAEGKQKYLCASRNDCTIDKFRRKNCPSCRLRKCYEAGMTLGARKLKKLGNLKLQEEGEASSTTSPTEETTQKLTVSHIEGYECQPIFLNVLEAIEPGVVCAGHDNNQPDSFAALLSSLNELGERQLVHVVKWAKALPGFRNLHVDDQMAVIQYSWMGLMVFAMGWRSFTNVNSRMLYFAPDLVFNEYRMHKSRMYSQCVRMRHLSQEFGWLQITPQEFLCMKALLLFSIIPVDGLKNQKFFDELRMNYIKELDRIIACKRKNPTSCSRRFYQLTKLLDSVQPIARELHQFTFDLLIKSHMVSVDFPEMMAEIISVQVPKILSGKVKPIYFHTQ
# Test: qHTS assay to identify small molecule antagonists of the androgen receptor (AR) signaling pathway (AID 743035)
# Conditions: HEK293 AR-UAS-bla, R1881-stimulated, beta-lactamase FRET, 16 h; series mostly up to 58.5 µM; activity change, negative = inhibition: at the top concentration
# Source text: National Center for Advancing Translational Sciences [NCATS]
# NIH Chemical Genomics Center [NCGC]
# U.S. Environmental Protection Agency [EPA]
# National Institutes of Environmental Health Sciences [NIEHS]
# National Toxicology Program [NTP]
# U.S. Food and Drug Administration [FDA]
# Androgen receptor (AR), a nuclear hormone receptor, plays a critical role in AR-dependent prostate cancer and other androgen related diseases. Endocrine disrupting chemicals (EDCs) and their interactions with steroid hormone receptors like AR may cause disruption of normal endocrine function as well as interfere with metabolic homeostasis, reproduction, developmental and behavioral functions. To identify the compounds that inhibit AR signaling, GeneBLAzer AR-UAS-bla-GripTite cell line (Invitrogen, Carlsbad, CA, USA) containing a beta-lactamase reporter gene under control of an Upstream Activator Sequence (UAS) stably integrated into HEK293 cells was used to screen the Tox21 10K compound library.
# Tox21 Assay Protocol Summary:
# AR-bla cells were dispensed at 2,000 cells/5 uL of assay medium per well into black wall/clear-bottom 1536-well plates using a Multidrop Combi (ThermoFisher Scientific, Waltham, MA) dispenser. After the assay plates were incubated at a 37C and 5% CO2 for 4 hr, 23 nL of compounds dissolved in DMSO, positive controls or DMSO only was transferred to the assay plate by a Pintool station (Kalypsys, San Diego, CA), followed by addition of 1 uL of agonist (R1881) in culture medium using a Bioraptr Flying Reagent Dispenser (FRD) workstation (Beckman Coulter, Indianapolis, IN, USA). The plates were incubated at a 37C and 5% CO2 for 16 h. After 1 uL of LiveBLAzerTM B/G FRET substrate was added using a Bioraptr FRD, the plates were incubated at room temperature for 2 h and fluorescence intensity was measured by an Envision plate reader (PerkinElmer, Shelton, CT).
# % is set by controls: 0 for no effect and ±100 for the full control effect; potency is the fitted concentration of half-maximal effect.
Compound,"activity change, negative = inhibition",Potency
CN(C)Cc1ccccc1O,7.45% (inactive),–
Cc1cc(C)c(/C=C2\C(=O)Nc3ccccc32)[nH]1,1.5% (inactive),–
CCCCCCOC(=O)C(C)CC (configuration not stated),8.32% (inactive),–
CN(C)c1ccc(C(=C2C=CC(=[N+](C)C)C=C2)c2ccc(N(C)C)cc2)cc1,–,0.347 µM (active)
CCN(CC)c1ccc2c(-c3ccc(S(=O)(=O)O)cc3S(=O)(=O)[O-])c3ccc(=[N+](CC)CC)cc-3oc2c1,0.715% [at 78.9 µM] (inactive),–
O=C(/C=C/c1ccccc1)OC/C=C/c1ccccc1,0.7% (inactive),–
OC[C@H]1O[C@H](O[C@H]2O[C@H](CO)[C@@H](O)[C@H](O)[C@H]2O)[C@H](O)[C@@H](O)[C@@H]1O,3.8% [at 78.9 µM] (inactive),–
CC1(C)[C@@H](O)CC[C@]2(C)[C@H]3C(=O)C=C4[C@@H]5C[C@@](C)(C(=O)O)CC[C@]5(C)CC[C@@]4(C)[C@]3(C)CC[C@@H]12,–,inactive
FC(F)(F)c1cccc(Cl)c1,3.53% (inactive),–
ClCCl,-4.97% (inactive),–
CCN1C(=O)c2ccccc2C1Nc1ccc(OCCN2CCCCC2)cc1 (configuration not stated),-0.38% (inactive),–
Clc1sc(Cl)c(Cl)c1Cl,10.5% (inactive),–
CC(C)OC(=O)C(O)(CC(=O)O)CC(=O)O,3.71% (inactive),–
COC1=C(OC)C(=O)C(CCCCCCCCCCO)=C(C)C1=O,–,16.9 µM (active)
c1ccsc1,9.98% (inactive),–
CCOC(=O)Cn1cccc1-c1nc(-c2ccc(OC)cc2)c(-c2ccc(OC)cc2)s1,-6.23% (inactive),–

Compound,"activity change, negative = inhibition",Potency
Nc1ccc(C(=O)O)c(O)c1,-0.184% (inactive),–
C=CC(=O)OCCOC(=O)C=C,7.04% (inactive),–
Oc1c(I)cc(Cl)c2cccnc12,10.8% (inactive),–
CC(C)(C)NSc1nc2ccccc2s1,–,55.9 µM (active)
NC(=S)NC(N)=S,5.09% (inactive),–
NC(=O)c1cccc([N+](=O)[O-])c1,10.2% (inactive),–
CCOc1ccc2ccccc2c1C(=O)N[C@@H]1C(=O)N2[C@@H]1SC(C)(C)[C@@H]2C(=O)O,2% [at 27 µM] (inactive),–
COc1c(C)c2c(c(O)c1C/C=C(\C)CCC(=O)OCCN1CCOCC1)C(=O)OC2,–,0.674 µM (active)
CCCCCCCCCCCCOC(=O)c1ccc(O)cc1,-8.32% [at 78.9 µM] (inactive),–
CC(CO)Oc1ccccc1 (configuration not stated),-1.06% [at 78.9 µM] (inactive),–
CCCCC(CC)CN1CN(CC(CC)CCCC)CC(C)(N)C1 (configuration not stated),0.0581% [at 27 µM] (inactive),–
O=C(O)Cc1ccccc1Nc1c(Cl)cccc1Cl,-1.32% (inactive),–
CNc1ccc([N+](=O)[O-])cc1,-10.4% (inactive),–
CC(=O)OCC=C(C)C,17% (inactive),–
Cc1ccc(C)cc1,1.98% (inactive),–
CC(=O)c1ccc(C(C)=O)cc1,1.97% [at 78.9 µM] (inactive),–
